Results: PubChem BioAssay (NCATS)
Results filed as inconclusive are left out. Entries that show only a call come without a potency. The source made the active and inactive calls. Unless noted, calls follow the shape of the dose curve; as a rule, active = well fitted curve in the direction sought with a large enough effect; inconclusive = small, poorly fitted or top-dose-only effect, or another doubt; inactive = no such curve, though single readings can be large; an effect the other way counts as inactive or inconclusive.

Tests used:
[1] = NCATS anti-infectives library activity on HEK293 viability as a counter-qHTS vs the C. elegans viability qHTS (AID 1745854);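 also: HEK293 cells exposed to compounds for 24 hr before the viability read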
Procedure, shortened: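 Counter-screen for cytotoxicity: HEK293, 24 hr, 37C, compounds up to 41.7 uM final (a dilution series, 1:5). Readout CellTiter-Glo luminescence, 10 min RT. Digitonin control, 83.3 uM final.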

[2] = molecular target: Rap guanine nucleotide exchange factor 4 (Homo sapiens) (UniProt Q8WZA2); assay: Confirmatory qHTS for agonist of cAMP-regulated guanine nucleotide exchange factor 4 (EPAC2) (AID 1645884);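 also: nucleotide exchange releases bodipy-GDP from Rap1 and this lowers its fluorescence; nearly all actives have a fitted effect of over 65% in size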
[3] = molecular target: Rap guanine nucleotide exchange factor 3 (Homo sapiens) (UniProt O95398); assay: Counterscreen qHTS for antagonist of cAMP-regulated guanine nucleotide exchange factor 3 (EPAC1) (AID 1645888);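 also: fluorescence loss as bound BODIPY-GDP is released from Rap1B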
Procedure, shortened: (§1)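 Measured: fluorescence of BODIPY-GDP bound to Rap1B, which falls as exchange proceeds. Conditions include 50 uM competing GDP, 5 and 30 min reads, and a later cAMP challenge for antagonist detection.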

[4] = molecular target: Rap guanine nucleotide exchange factor 3 (Homo sapiens) (UniProt O95398); assay: Counterscreen qHTS for agonist of cAMP-regulated guanine nucleotide exchange factor 3 (EPAC1) (AID 1645889); also: nearly all actives have a fitted effect of over 40% in size
Procedure, shortened: as §1

[5] = Viability counterscreen for antagonist of constitutive androstane receptor (CAR) against the NCATS DSHEA and TCM libraries (AID 1794837);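 also: compound exposure lasted 24 h before viability reading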
Procedure, shortened: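 Counterscreen performed in a 1536-well qHTS format using HepG2-CYP2B6-hCAR cells; samples titrated in the presence of 48 uM CITCO, with viability measured fluorometrically (405/540 nm) after 24 h.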

[6] = Viability counterscreen for agonist of constitutive androstane receptor (CAR) against the NCATS DSHEA and TCM libraries (AID 1794838);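 also: cells exposed to compound for 24 h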
Procedure, shortened: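 Multiplexed counterscreen: after 24 h compound exposure with 0.75 uM PK11195, HepG2-CYP2B6-hCAR viability was quantified fluorimetrically (CellTiter-Fluor, 405/540 nm) prior to the ONE-Glo luciferase read.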

[7] = molecular target: Nuclear receptor subfamily 1 group I member 3 (Homo sapiens) (UniProt Q14994); assay: Primary qHTS for agonist of constitutive androstane receptor (CAR) against the NCATS DSHEA and TCM libraries (AID 1794839); also: potency is read from the fitted curve at half-maximal effect
Procedure, shortened: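 Concentration–response screen in HepG2-CYP2B6-hCAR cells under 0.75 µM PK11195; 24 h exposure; luminescent reporter signal with multiplexed fluorescent viability.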

[8] = HepG2 viability counterscreen (readout 1: protease activity) against the NCATS DSHEA and TCM libraries (AID 1794841);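 also: cells exposed to compounds for about 24 h before the protease read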
Procedure, shortened: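 After HepG2 cells attach for ~4 h, substances are added and incubated ~24 h at 37C, 5% CO2. GF-AFC fluorescence then CellTiter-Glo luminescence give protease and ATP readouts.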

[9] = molecular target: Rap guanine nucleotide exchange factor 4 (Homo sapiens) (UniProt Q8WZA2); assay: Confirmatory qHTS for antagonist of cAMP-regulated guanine nucleotide exchange factor 4 (EPAC2) (AID 1645885); also: nearly all actives have a fitted effect of over 25% in size; also: potency is read from the fitted curve at half-maximal effect
[10] = NCATS anti-infectives library activity on the primary C. elegans qHTS viability assay (AID 1745855; calls by dose curve; also: potency is read from the fitted curve at half-maximal effect)
Procedure, shortened: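 GFP read-out by 488 nm laser cytometry at day 0, 3 and 7, gated on object perimeter, area and peak intensity, scored viability of PE254-GFP-FLuc worms exposed to compound in S medium with bacterial capsules at 21 °C.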

Rap guanine nucleotide exchange factor 4 (Homo sapiens), sequence (Q8WZA2 whole entry, looked up): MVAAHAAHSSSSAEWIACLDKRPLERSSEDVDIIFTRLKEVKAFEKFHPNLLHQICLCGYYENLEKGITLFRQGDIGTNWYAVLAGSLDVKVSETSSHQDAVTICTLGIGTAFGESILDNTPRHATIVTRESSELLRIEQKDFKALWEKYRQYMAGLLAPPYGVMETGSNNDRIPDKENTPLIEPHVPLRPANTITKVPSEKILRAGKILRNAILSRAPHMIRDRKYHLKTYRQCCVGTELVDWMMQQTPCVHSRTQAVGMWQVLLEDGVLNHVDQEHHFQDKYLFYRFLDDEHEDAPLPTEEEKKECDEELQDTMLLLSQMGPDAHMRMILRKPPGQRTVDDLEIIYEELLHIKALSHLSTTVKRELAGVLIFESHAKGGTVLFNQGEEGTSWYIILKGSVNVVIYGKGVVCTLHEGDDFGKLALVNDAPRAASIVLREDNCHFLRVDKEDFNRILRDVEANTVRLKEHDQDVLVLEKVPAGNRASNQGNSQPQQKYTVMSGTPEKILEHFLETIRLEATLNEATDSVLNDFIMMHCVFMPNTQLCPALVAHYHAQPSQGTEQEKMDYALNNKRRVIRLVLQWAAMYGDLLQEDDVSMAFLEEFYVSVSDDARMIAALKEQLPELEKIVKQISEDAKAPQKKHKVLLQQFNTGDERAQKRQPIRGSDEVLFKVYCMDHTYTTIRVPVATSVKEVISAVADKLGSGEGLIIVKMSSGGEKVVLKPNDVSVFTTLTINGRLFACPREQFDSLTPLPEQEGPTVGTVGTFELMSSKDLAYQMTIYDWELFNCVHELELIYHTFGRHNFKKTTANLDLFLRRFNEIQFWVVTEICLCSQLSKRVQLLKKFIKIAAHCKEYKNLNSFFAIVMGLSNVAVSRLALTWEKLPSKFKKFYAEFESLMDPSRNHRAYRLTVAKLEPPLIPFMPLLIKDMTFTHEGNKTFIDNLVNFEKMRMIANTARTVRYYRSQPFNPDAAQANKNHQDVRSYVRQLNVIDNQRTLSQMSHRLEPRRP
Rap guanine nucleotide exchange factor 3 (Homo sapiens), sequence (O95398 whole entry, looked up): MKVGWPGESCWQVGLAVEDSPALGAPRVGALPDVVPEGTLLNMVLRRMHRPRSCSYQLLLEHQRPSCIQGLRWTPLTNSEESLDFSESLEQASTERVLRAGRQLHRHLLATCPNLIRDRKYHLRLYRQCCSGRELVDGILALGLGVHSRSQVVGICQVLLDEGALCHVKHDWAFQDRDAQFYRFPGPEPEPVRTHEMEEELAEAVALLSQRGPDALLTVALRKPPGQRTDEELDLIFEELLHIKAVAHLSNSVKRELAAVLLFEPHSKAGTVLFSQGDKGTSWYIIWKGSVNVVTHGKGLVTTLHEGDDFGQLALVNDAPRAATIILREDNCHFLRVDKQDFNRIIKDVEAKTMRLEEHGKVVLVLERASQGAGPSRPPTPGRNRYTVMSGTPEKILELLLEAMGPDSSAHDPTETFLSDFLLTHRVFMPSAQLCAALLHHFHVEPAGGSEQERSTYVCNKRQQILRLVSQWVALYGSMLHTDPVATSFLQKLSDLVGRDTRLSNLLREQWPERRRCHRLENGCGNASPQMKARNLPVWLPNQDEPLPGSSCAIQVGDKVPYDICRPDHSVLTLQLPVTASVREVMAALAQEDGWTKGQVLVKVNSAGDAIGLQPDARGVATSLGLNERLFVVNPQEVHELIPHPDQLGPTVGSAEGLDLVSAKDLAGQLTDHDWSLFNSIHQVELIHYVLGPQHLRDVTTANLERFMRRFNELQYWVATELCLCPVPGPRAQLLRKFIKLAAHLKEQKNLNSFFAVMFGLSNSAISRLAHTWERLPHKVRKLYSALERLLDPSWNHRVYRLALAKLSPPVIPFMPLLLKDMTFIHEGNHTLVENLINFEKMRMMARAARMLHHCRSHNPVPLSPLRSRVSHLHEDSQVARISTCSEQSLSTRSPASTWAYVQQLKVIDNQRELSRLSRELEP
Nuclear receptor subfamily 1 group I member 3 (Homo sapiens), sequence (Q14994 whole entry, looked up): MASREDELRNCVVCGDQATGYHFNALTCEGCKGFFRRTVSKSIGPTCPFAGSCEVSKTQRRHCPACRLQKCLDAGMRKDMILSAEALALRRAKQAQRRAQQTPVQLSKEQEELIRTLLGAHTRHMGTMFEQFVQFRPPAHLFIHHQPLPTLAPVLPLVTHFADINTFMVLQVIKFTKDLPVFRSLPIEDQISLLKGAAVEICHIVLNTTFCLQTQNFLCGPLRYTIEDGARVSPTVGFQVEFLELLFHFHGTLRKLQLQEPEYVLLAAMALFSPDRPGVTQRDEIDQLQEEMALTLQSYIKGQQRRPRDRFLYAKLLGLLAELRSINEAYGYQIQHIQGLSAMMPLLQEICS

**Q.** With `Nc1ncnc2c1ncn2[C@H]1CC[C@@H](CO)O1` as the molecule, how does the outcome [1] read?
**A.** inactive

**Q.** With `O=C(Nc1ccc(O)cc1)c1ccccc1O` as the molecule, how does the outcome [1] read?
**A.** inactive

**Q.** Which outcome [2] does the source give for `Oc1ccc(/C=C/c2cc(O)cc(O)c2)cc1` here?
**A.** inactive

**Q.** And the outcome [3]?
**A.** inactive

**Q.** What about the outcome [4] of the same molecule?
**A.** inactive

**Q.** And the outcome [1]?
**A.** inactive

**Q.** And the outcome [5]?
**A.** inactive

**Q.** And the outcome [6]?
**A.** inactive

**Q.** What about the Potency [7] of the same molecule?
**A.** 31.6 µM (active)

**Q.** What about the outcome [8] of the same molecule?
**A.** inactive

**Q.** What does the source list for `NC(=O)Oc1ccc(Cc2ccccc2)cc1`?
**A.** outcome [2]: inactive; Potency [9]: inactive

**Q.** Which results are given for `COc1cc(NCCCC(C)N)c2ncccc2c1` (stereo not given)?
**A.** outcome [2]: inactive; Potency [9]: inactive; outcome [3]: inactive

**Q.** With `C=CC[C@@H]1/C=C(\C)C[C@H](C)C[C@H](OC)[C@H]2O[C@@](O)(C(=O)C(=O)N3CCCC[C@H]3C(=O)O[C@H](/C(C)=C/[C@@H]3CC[C@@H](O)[C@H](OC)C3)[C@H](C)[C@@H](O)CC1=O)[C@H](C)C[C@@H]2OC` as the molecule, how does the outcome [2] read?
**A.** inactive

**Q.** And the outcome [1]?
**A.** inactive

**Q.** And the Potency [10]?
**A.** 3.65 µM (active)

**Q.** With `CCN(CC)C(=S)S` as the molecule, how does the outcome [1] read?
**A.** inactive

**Q.** With `C=CC(C)(O)CC/C=C(\C)CCC=C(C)C` (stereo not given) as the molecule, how does the outcome [2] read?
**A.** inactive

**Q.** And the Potency [9]?
**A.** 44.1 µM (active)

**Q.** For `Nc1nccs1`, which outcome [1] is on record?
**A.** inactive

**Q.** Which outcome [1] does the source give for `CC(C)c1nc(N(C)S(C)(=O)=O)nc(-c2ccc(F)cc2)c1/C=C/C(O)CC(O)CC(=O)O` (stereo not given) here?
**A.** inactive

**Q.** Which outcome [2] does the source give for `O=C(NNCS(=O)(=O)O)c1ccncc1` here?
**A.** inactive

**Q.** And the Potency [9]?
**A.** inactive

**Q.** For `C=C1[C@H](CO)[C@@H](O)C[C@@H]1n1cnc2c(=O)[nH]c(N)nc21`, which outcome [1] is on record?
**A.** inactive

**Q.** Which outcome [1] does the source give for `CC(=O)N=c1sc(S(N)(=O)=O)nn1C` here?
**A.** inactive

**Q.** With `O=C(O)c1cc(N=Nc2ccc(O)c(C(=O)O)c2)ccc1O` as the molecule, how does the outcome [2] read?
**A.** inactive

**Q.** For `CCOC(=O)Oc1c(OC)cc(C(=O)O[C@@H]2C[C@@H]3CN4CCc5c([nH]c6cc(OC)ccc56)[C@H]4C[C@@H]3[C@H](C(=O)OC)[C@H]2OC)cc1OC`, which outcome [2] is on record?
**A.** inactive

**Q.** With `CSc1nc2cc(Oc3cccc(Cl)c3Cl)c(Cl)cc2[nH]1` as the molecule, how does the outcome [2] read?
**A.** inactive

**Q.** For `CC[C@H]1OC(=O)[C@H](C)[C@@H](O[C@H]2C[C@@](C)(OC)[C@@H](O)[C@H](C)O2)[C@H](C)[C@@H](O[C@@H]2O[C@H](C)C[C@H](N(C)C)[C@H]2O)[C@](C)(O)C[C@@H](C)CN(C)[C@H](C)[C@@H](O)[C@]1(C)O`, which outcome [1] is on record?
**A.** inactive

**Q.** For `CCCCC(=O)O[C@H]1CC[C@H]2[C@@H]3CCc4cc(O)ccc4[C@H]3CC[C@]12C`, which outcome [2] is on record?
**A.** inactive

**Q.** What about the Potency [9] of the same molecule?
**A.** inactive

**Q.** Which outcome [2] does the source give for `COc1ccc(/C=C/C(=O)O)cc1` here?
**A.** inactive

**Q.** And the Potency [9]?
**A.** inactive

**Q.** With `COc1ccc2c(c1)N(C[C@H](C)CN(C)C)c1ccccc1S2` as the molecule, how does the outcome [2] read?
**A.** inactive

**Q.** What about the Potency [9] of the same molecule?
**A.** inactive

**Q.** With `CC1CC(OC(=O)C(O)c2ccccc2)CC(C)(C)C1` (stereo not given) as the molecule, how does the outcome [2] read?
**A.** inactive

**Q.** For `CC(C)[C@@H](C)/C=C/[C@@H](C)[C@H]1CC[C@H]2/C(=C/C=C3\C[C@@H](O)CC[C@@H]3C)CCC[C@]12C`, which outcome [2] is on record?
**A.** inactive

**Q.** With `CNC(=O)[C@H](Cc1c[nH]c2ccccc12)NC(=O)[C@@H](CC(=O)NO)CC(C)C` as the molecule, how does the Potency [10] read?
**A.** inactive
